Screening results (PubChem)
A selection: hits, their analogues and other compounds. The true share with any hit is near 3.4%.
MEKK3 PB1 HTS = modulators (inhibitors or enhancers) of MEK5 binding to human MEKK3 PB1 domain | Q99759 | bead-based flow cytometry, Alexa488-MEK5 binding to MEKK3; actives lie on both sides; 0 = blocked by unlabeled MEK5, 100 = vehicle | binding response (% of control), % at 10 µM | hit rate 1.4% among 290,000 | AID 1529;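 active = binding response more than 3 SD above or below the average of its plate-row segment, actives on both sides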;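 note: Alexa488 bead fluorescence after subtracting the streptavidin-only scavenger bead signal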
Target sequence (Q99759 whole entry, looked up, the tested form may be a part): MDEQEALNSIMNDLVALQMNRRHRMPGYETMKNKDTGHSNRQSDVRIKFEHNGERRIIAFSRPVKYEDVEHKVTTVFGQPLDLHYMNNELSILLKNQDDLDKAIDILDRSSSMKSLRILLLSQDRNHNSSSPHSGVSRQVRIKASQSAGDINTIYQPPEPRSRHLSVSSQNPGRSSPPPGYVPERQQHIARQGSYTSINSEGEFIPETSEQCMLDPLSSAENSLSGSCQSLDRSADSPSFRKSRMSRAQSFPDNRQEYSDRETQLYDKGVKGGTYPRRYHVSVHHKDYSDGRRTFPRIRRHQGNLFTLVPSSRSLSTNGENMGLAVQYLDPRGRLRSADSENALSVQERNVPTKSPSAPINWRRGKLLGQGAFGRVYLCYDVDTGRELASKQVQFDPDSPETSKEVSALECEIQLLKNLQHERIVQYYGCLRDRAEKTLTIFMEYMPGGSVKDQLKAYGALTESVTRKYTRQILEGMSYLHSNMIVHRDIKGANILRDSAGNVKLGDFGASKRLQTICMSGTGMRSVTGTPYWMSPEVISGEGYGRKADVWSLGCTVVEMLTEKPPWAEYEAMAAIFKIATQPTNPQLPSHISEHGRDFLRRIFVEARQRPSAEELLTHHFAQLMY
MEKK2wt PB1 HTS = raises or lowers MEK5 binding to wildtype human MEKK2 PB1 domain; hit rate 1.1% among 290,000; bead flow cytometry, Alexa488-MEK5 binding to MEKK2 WT; actives lie on both sides; AID 1531; Q9Y2U5; binding response (% of control), % at 10 µM; in the data active = binding response below about 67% or above about 130%
ANO1 block = blocks the mouse calcium-activated chloride channel TMEM16A; Q8BHY3; normalized B-score (activity score, 25-100; higher = stronger inhibition) at 10 µM; hit rate 1.2% among 310,000; HEK293 TMEM16A/YFP iodide influx fluorescence, ionomycin; AID 588511;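 active = ratio plate-corrected score three or more library SD toward inhibition, starting fluorescence score within five deviations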;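 note: score derived from kinetic fluorescence span divided by baseline fluorescence per well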
MEKK2mut PB1 HTS = signal of MEK5 binding to mutant human MEKK2 PB1 domain; bead flow cytometry, Alexa488-MEK5 binding to MEKK2 mutant; percent response, % at 10 µM; hit rate 0.35% among 290,000; AID 1530; in the data active = percent response above about 24%, passing the limit was not always enough
TMEM16A act = mouse TMEM16A channel activation, primary screen. HEK293 TMEM16A/YFP-H148Q/I152L, iodide quench fluorescence; hits give low values. hit rate 0.3% among 340,000. B-score at 10 µM. AID 623877;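 active = fluorescence-ratio B-score plate-corrected deviation score at least 3 library SD below zero, with starting fluorescence score within 5 deviations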;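 note: channel opened by trigger with iodide after compound preincubation; score built on the fluorescence ratio of max minus min over baseline; more negative score means more quench and so TMEM16A activation or potentiation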
NTR1 agonist = activates human neurotensin receptor 1; P30989; NTR1-U2OS beta-arrestin-GFP spot imaging, agonist mode; activation, % at 20 µM; hit rate 0.17% among 330,000; AID 493036;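 active = activation at or above 40% of the spot to cytoplasm intensity ratio, with at least 20 cells analyzed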
Each line names hits and unclear results; the compound was inactive in the other large screens; [ ] = remark or other dose.

COc1cccc(/C=C2\SC(=S)N(C(C(=O)O)c3ccccc3)C2=O)c1OC (centres undefined)	MEKK2wt PB1 HTS -4.0
Cc1cc(N/N=C/c2ccc(F)cc2)nc(NCc2ccccc2)n1	none
COC(=O)CSc1nnc(-c2ccc(NS(=O)(=O)c3ccccc3)cc2)o1	ANO1 block 25
CN1CCN(c2cc(C(F)(F)F)nc3ccc(F)cc23)CC1	none
CC(C)CC(=O)Nc1nc(=S)ss1	ANO1 block 100
Cc1[nH]c2ccccc2c1/C=N/NC(=O)c1ccccc1	none
Cn1nc(CC(=O)NCc2cccc3ccccc23)c2ccccc2c1=O	none
Cc1cccc(NC(=O)N(Cc2nc3ccccc3c(=O)[nH]2)C2CCCC2)c1	none
COc1cccc(NC(=O)Nc2nnc(CC(=O)NCc3ccccc3)s2)c1	TMEM16A act -4.89
O=C(O)c1ccccc1C(=O)Nc1cccc([N+](=O)[O-])c1	none
COc1cc(OC)cc(C(=O)NNC(=O)NC2CCCCC2)c1	none
COc1ccc(CNC(=O)CN2CCN(c3ccc(F)cc3)CC2)cc1	none
COc1cc(-c2nnc(SCC(=O)c3ccccc3)o2)cc(OC)c1OC	none
CC[n+]1c(/C=C/c2ccc(N(C)C)cc2)ccc2ccccc21	MEKK2wt PB1 HTS 4.0 (no result: NTR1 agonist)
CC(C)CC(=O)N/C(N)=N/c1nc2ccccc2o1	none
CC(=O)c1ccc(S(=O)(=O)N2CCC(NC(=O)Nc3cccc(F)c3)CC2)cc1	TMEM16A act -7.9
COc1cc2nc(SCc3ccc(C(F)(F)F)cc3)n(Cc3cccs3)c(=N)c2cc1OC	none
O=C(COc1ccc(Cl)cc1)Nc1nc(-c2cccs2)cs1	ANO1 block 100
CCOc1ccc(CNc2ccc(S(N)(=O)=O)cc2)cc1	TMEM16A act -5.1
Clc1ccc(CONc2ncnc3nonc23)c(Cl)c1	ANO1 block 100
CS(=O)(=O)c1ccc2nc(NC(=O)CCN3C(=O)c4ccccc4C3=O)sc2c1	none
Cc1ccc(S(=O)(=O)C(C#N)c2nc3ccccc3nc2N2CC(C)OC(C)C2)cc1C (centres undefined)	ANO1 block 100
O=C(CN1CCOCC1)Nc1cccc(C(=O)Nc2cccc(C(F)(F)F)c2)c1	none
Cc1ccccc1CSc1ccc2nnc(-c3ccccn3)n2n1	none
C=CCN(CC(=O)NC1CCCC1)C(=O)C(=O)Nc1ccc2c(c1)OCCO2	none
COc1ccccc1CNc1ccc([N+](=O)[O-])cc1C	ANO1 block 25
O=c1cc(C(F)(F)F)nc(SC/C=C/c2ccccc2)[nH]1	ANO1 block 100
CC(=O)Nc1nc(=S)ss1	none
Cc1cc(OCCCn2ccnc2)cc(C(C)C)c1	none
CCC(=O)Nc1nc(-c2ccc3c(c2)CC(C)N3S(C)(=O)=O)cs1 (centres undefined)	MEKK2wt PB1 HTS -1.0
CN1C(=O)/C(=C/c2ccccc2F)Sc2ccc(C(=O)N3CCCC3)cc21	ANO1 block 25
Cc1ccccc1-c1nnc(SCC(=O)c2c(N)n(C3CC3)c(=O)[nH]c2=O)o1	none (no result: MEKK3 PB1 HTS, MEKK2wt PB1 HTS, ANO1 block, MEKK2mut PB1 HTS)
CCOC(=O)c1cnc(-n2nc(C)cc2C)nc1NC1CCCCC1	ANO1 block 100
COC(=O)C1=C(N)Oc2cc(C)n(Cc3ccncc3)c(=O)c2C1c1cccnc1 (centres undefined)	TMEM16A act -15
COC(=O)CSc1nnc2c3c4c(sc3nc(-n3nc(C)cc3C)n12)COC(C)(C)C4	none
S=C(NCCCc1ccccc1)Nc1ccc(Cl)cc1	ANO1 block 100, TMEM16A act -6.3
c1ccc2c(c1)CCN2CCN1CCc2ccccc21	TMEM16A act -17
Fc1cc(NCc2ccccc2)nc(NCc2ccccc2)n1	none
O=C(/C(N=Nc1cccc([N+](=O)[O-])c1)=C(/O)c1ccc(Br)cc1)C(F)(F)F	ANO1 block 100 (no result: TMEM16A act)
O=[N+]([O-])c1cc(C(F)(F)F)cc([N+](=O)[O-])c1NCCNC(=S)Nc1ccc(Cl)c(Cl)c1	ANO1 block 100
Cc1ccc(S(=O)(=O)Oc2ccccc2)cc1	none (no result: MEKK3 PB1 HTS, MEKK2wt PB1 HTS, ANO1 block, MEKK2mut PB1 HTS, NTR1 agonist)
CC(C)(C)C(=O)/C=c1\s/c(=C\c2ccc(-c3ccc([N+](=O)[O-])cc3)o2)c(=O)n1CC(=O)NC(N)=O	MEKK2wt PB1 HTS 241.0, MEKK2mut PB1 HTS 396.0
O=C(Oc1ccc2cc(Br)ccc2c1)N1CCCCCC1	ANO1 block 100 (no result: TMEM16A act)
COc1cc(CC(=O)OCC(=O)Nc2sccc2C(N)=O)cc(OC)c1OC	ANO1 block 100
CSc1ccc(CN(C)C(=O)c2cccc(S(=O)(=O)N3CCN(Cc4ccccc4)CC3)c2)cc1	ANO1 block 100 (no result: MEKK3 PB1 HTS, MEKK2wt PB1 HTS, MEKK2mut PB1 HTS)
COc1ccc(Cl)cc1C(=O)NNC(=S)NC(=O)c1cc(-c2ccc(Cl)cc2)nc2ccccc12	ANO1 block 100
COc1ccc2sc(N(CCCN(C)C)C(=O)c3ccc(C(=O)c4ccccc4)cc3)nc2c1	none (no result: MEKK3 PB1 HTS, MEKK2wt PB1 HTS, MEKK2mut PB1 HTS)
O=C(OCn1nnc2ccccc2c1=O)c1cccnc1Cl	ANO1 block 100
O=C(Cc1cn(Cc2cccc(Cl)c2)c2ccccc12)N1CCCCCC1	ANO1 block 25
CCN(CC(=O)NC)S(=O)(=O)c1ccc(C)cc1	none
CCCNC(=O)Cn1c(=O)oc2cc(S(=O)(=O)N3CC(C)CC(C)C3)ccc21 (centres undefined)	TMEM16A act -40.8
O=C(O)CCCCCN1C(=O)C(O)=C(C(=O)/C=C/c2ccccc2)C1c1ccccc1[N+](=O)[O-] (centres undefined)	none
COc1c(C)cc(C(=O)C2CCCN(C(=O)/C=C/c3ccccn3)C2)cc1C (centres undefined)	none
CCOCCCN1C(=O)C(=O)N(CC(=O)N2c3ccccc3NC(=O)CC2C)C1=O (centres undefined)	none (no result: MEKK3 PB1 HTS, MEKK2wt PB1 HTS, ANO1 block, MEKK2mut PB1 HTS)
CC(C)(C)CN1CCC(Oc2cccc(C(=O)NCCCOc3cccnc3)c2)CC1	none
COc1ccc(-c2cn3nc(SCC(=O)NC4CCCCC4)ccc3n2)cc1	none
COC(=O)c1cccc(CSc2nc3ccccc3[nH]2)c1	ANO1 block 25
Cc1c(CN(C)C(=O)c2ccc(Br)o2)cnn1C	none
O=C(N/N=C/c1cn(-c2ccccc2)nc1-c1cc2ccccc2o1)c1ccncc1	ANO1 block 25
CC(=O)N1CCN(CC(=O)O)CC1	none (no result: TMEM16A act)
